In assay [1] the target is human RAR-related Orphan Receptor beta (RORb), RORB (gene 6096) (UniProt Q92753). Description: ATG_RORb_TRANS: Attagene TRANS-FACTORIAL HepG2 Assay for human RAR-related Orphan Receptor beta (RORb) (AID 2283010; active = hit-call score of the fitted dose curve at least 0.9, where 1 is the maximum). In outline:
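HepG2 cells transiently transfected with GAL4-UAS reporter units expressing chimeric NR-Gal4 protein; reporter mRNA measured 24 h after dosing by RT-PCR, 6-FAM labelling and capillary electrophoresis. Gain-of-signal fitted relative to DMSO baseline.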

In assay [2] the target is human RAR-related Orphan Receptor gamma (RORg), RORC (gene 6097) (UniProt P51449). Description: ATG_RORg_TRANS: Attagene TRANS-FACTORIAL HepG2 Assay for human RAR-related Orphan Receptor gamma (RORg) (AID 2283011; active = hit-call score of the fitted dose curve at least 0.9, where 1 is the maximum). In outline:
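Activity is scored as increase in GAL4-UAS reporter mRNA over DMSO, detected by fluorescent RT-PCR and capillary electrophoresis in HepG2 cells transiently expressing a RORg-Gal4 chimera, 24 h after dosing.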

The target of assay [3] is Retinoic acid receptor RXR-alpha (Homo sapiens) (UniProt P19793). As to the kind of experiment: ATG_RXRa_TRANS: Attagene TRANS-FACTORIAL HepG2 Assay for human Retinoid X Receptor alpha (RXRa) (AID 2283012; active = hit-call score of the fitted dose curve at least 0.9, where 1 is the maximum). The method, boiled down:
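HepG2 cells transiently transfected with GAL4-UAS reporter units and chimeric RXRa-Gal4 protein, treated 24 h. Reporter mRNA measured by RT-PCR, fluorescent labelling, HpaI digestion and capillary electrophoresis. Induction fitted against DMSO.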

Assay [4] concerns the target human Thyroid Receptor alpha (THRa1), THRA (gene 7067) (UniProt P10827). Description: ATG_THRa1_TRANS: Attagene TRANS-FACTORIAL HepG2 Assay for human Thyroid Receptor alpha (THRa1) (AID 2283014; active = hit-call score of the fitted dose curve at least 0.9, where 1 is the maximum). In outline:
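First, HepG2 cells receive multiple GAL4-UAS reporter units and the chimeric receptor. They are then dosed for 24 h, after which RNA is reverse-transcribed, amplified, labelled, HpaI-cut and sized by capillary electrophoresis; gain relative to DMSO is scored.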

Read-out in assay [5]: E-selectin (Homo sapiens) (UniProt P16581)
Description: BSK_3C_Eselectin: BioMAP Diversity Plus: 3C Assay for Eselectin Biomarker Activity (AID 2283015).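 For outcome: cell surface E-selectin protein quantified by ELISA 24 h after dosing.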 The following applies: primary human endothelial cells (HUVEC); actives raise or lower the signal. In outline: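 Human vascular endothelium from umbilical vein is exposed to test chemicals for 24 h. E-selectin levels are read by ELISA and compared with DMSO controls.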

Read-out in assay [6]: Interleukin-1 alpha (IL1a), IL1A (gene 3552)
Description: BSK_BE3C_IL1a: BioMAP Diversity Plus: BE3C Assay for Interleukin-1 alpha (IL1a) Biomarker Activity (AID 2283016). The following applies: primary human bronchial epithelial cells; actives raise or lower the signal. The method, boiled down:
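Human primary bronchial epithelial cells, 24 h chemical exposure; IL-1a quantified by ELISA, fitted bidirectionally against DMSO. Cytotoxicity assessed in parallel by SRB total-protein staining at the time of measurement.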

Read-out in assay [7]: Monocyte Chemoattractant Protein-1 (MCP1), CCL2 (gene 6347)
As to the kind of experiment: BSK_3C_MCP1: BioMAP Diversity Plus: 3C Assay for Monocyte Chemoattractant Protein-1 (MCP1) Biomarker Activity (AID 2283017). The following applies: primary human endothelial cells (HUVEC); actives raise or lower the signal. In outline: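 Endothelial cells from human umbilical vein are dosed with chemical, cultured 24 h, then assayed for MCP-1 by ELISA; both increases and decreases are modelled against DMSO controls.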

Read-out in assay [8]: Monocyte Chemoattractant Protein-1 (MCP1), CCL2 (gene 6347)
Description: BSK_4H_MCP1: BioMAP Diversity Plus: 4H Assay for Monocyte Chemoattractant Protein-1 (MCP1) Biomarker Activity (AID 2283018). The conditions noted are these: primary human endothelial cells (HUVEC); actives raise or lower the signal. The method, boiled down:
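Human umbilical vein endothelial cells (4H system) exposed to chemicals for 24 h in 96-well format. MCP-1 measured by ELISA; bidirectional fitting against DMSO, with SRB total-protein staining in parallel cultures for cytotoxicity.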

Read-out in assay [9]: Human Leukocyte Antigen - DR isotype (HLADR), HLA-DRA (gene 3122)
As to the kind of experiment: BSK_3C_HLADR: BioMAP Diversity Plus: 3C Assay for Human Leukocyte Antigen - DR isotype (HLADR) Biomarker Activity (AID 2283019).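 For outcome: ELISA of cell-surface HLA-DR on HUVEC 24 h after dosing.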 The following applies: primary human endothelial cells (HUVEC); actives raise or lower the signal. The method, boiled down: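 Endothelial cells from human umbilical vein are treated with test chemical; after 24 h, HLA-DR levels are measured by ELISA. Data are fitted in both directions using DMSO as the baseline.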

Assay [10] has as its target human Retinoid X Receptor beta (RXRb), RXRB (gene 6257) (UniProt P28702). Description: ATG_RXRb_TRANS: Attagene TRANS-FACTORIAL HepG2 Assay for human Retinoid X Receptor beta (RXRb) (AID 2283013; active = hit-call score of the fitted dose curve at least 0.9, where 1 is the maximum). The method, boiled down: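 HepG2 cells were transiently transfected with multiplexed GAL4-UAS reporters and a chimeric RXRb-Gal4 construct, then exposed for 24 h. Reporter mRNA was quantified by RT-PCR, FAM labeling, HpaI digestion and capillary electrophoresis; gain of signal was scored against DMSO.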

Results filed as inconclusive are left out. Some compounds were tested as several samples or in several runs, with calls that do not always agree. Activity calls are given as the source filed them. Rule for the calls, unless noted: active = hit-call score of the fitted dose curve at least 0.9, where 1 is the maximum; inactive = score below 0.9.

Chain of human Retinoid X Receptor beta (RXRb), RXRB (gene 6257) (P28702 whole entry, looked up, the tested form may be a part): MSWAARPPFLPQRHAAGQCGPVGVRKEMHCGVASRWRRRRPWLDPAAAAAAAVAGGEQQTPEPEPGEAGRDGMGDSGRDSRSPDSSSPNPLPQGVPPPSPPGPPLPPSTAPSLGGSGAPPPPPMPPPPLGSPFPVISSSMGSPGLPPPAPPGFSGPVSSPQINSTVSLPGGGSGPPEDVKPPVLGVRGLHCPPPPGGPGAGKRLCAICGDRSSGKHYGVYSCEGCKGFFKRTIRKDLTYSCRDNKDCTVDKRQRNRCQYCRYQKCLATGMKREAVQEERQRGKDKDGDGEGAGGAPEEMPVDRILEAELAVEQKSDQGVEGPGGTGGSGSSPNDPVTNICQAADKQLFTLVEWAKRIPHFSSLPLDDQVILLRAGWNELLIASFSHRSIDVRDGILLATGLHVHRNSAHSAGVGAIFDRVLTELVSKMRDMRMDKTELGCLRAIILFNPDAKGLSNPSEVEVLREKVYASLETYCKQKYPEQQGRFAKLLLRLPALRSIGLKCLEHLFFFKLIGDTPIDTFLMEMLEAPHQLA
Chain of human RAR-related Orphan Receptor beta (RORb), RORB (gene 6096) (Q92753 whole entry, looked up, the tested form may be a part): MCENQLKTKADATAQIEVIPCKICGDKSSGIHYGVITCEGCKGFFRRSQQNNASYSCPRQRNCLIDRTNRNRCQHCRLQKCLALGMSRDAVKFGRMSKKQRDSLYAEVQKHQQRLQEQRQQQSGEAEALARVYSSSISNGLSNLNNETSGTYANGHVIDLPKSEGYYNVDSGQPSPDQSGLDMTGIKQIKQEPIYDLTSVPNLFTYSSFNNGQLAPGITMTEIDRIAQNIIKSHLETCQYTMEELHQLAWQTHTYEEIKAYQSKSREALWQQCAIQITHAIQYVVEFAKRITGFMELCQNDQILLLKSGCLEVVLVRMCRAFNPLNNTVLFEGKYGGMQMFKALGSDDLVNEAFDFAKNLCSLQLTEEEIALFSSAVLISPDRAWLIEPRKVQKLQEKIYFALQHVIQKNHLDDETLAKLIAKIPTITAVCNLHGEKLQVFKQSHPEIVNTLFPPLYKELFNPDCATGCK
Chain of Retinoic acid receptor RXR-alpha (Homo sapiens) (P19793 whole entry, looked up, the tested form may be a part): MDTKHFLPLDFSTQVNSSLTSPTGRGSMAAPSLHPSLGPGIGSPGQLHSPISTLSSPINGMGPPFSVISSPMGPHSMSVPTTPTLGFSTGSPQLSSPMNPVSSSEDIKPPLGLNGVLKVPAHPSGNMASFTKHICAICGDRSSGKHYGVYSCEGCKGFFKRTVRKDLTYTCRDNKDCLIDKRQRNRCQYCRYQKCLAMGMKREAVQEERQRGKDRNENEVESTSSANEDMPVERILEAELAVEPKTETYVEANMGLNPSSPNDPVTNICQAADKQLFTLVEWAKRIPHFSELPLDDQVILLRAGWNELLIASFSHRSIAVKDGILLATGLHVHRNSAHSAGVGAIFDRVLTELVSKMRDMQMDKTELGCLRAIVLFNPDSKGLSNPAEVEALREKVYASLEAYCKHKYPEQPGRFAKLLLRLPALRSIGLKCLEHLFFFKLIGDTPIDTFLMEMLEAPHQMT
Chain of E-selectin (Homo sapiens) (P16581 whole entry, looked up): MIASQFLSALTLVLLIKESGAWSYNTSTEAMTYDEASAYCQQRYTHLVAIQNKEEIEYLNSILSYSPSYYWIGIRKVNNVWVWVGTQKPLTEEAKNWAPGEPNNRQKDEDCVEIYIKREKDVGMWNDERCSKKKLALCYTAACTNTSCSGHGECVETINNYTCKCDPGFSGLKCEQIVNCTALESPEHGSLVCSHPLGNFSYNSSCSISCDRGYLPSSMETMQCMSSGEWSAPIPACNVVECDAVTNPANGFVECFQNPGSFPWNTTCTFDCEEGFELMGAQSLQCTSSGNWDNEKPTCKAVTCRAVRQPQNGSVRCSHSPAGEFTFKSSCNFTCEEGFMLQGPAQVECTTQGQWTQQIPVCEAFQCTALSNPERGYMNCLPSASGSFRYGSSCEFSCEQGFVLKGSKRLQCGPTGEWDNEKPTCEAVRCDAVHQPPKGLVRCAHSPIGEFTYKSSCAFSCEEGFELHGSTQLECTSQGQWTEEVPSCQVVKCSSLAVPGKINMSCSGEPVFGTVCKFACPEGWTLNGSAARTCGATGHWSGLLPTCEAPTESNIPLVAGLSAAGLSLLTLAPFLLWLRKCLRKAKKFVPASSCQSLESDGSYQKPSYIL
Chain of human Thyroid Receptor alpha (THRa1), THRA (gene 7067) (P10827 whole entry, looked up, the tested form may be a part): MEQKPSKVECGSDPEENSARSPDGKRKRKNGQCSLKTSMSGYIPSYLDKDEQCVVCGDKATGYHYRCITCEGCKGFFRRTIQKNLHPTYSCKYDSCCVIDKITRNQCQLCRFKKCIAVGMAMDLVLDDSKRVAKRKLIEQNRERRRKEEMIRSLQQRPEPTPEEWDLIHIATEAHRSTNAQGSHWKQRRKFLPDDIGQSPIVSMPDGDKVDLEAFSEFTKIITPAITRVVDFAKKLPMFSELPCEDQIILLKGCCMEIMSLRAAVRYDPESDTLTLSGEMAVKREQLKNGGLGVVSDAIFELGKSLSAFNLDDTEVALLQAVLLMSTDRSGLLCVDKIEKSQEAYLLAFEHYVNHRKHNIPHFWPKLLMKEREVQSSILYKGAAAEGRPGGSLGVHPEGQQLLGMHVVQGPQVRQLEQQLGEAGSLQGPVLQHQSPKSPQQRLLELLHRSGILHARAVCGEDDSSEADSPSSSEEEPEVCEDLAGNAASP
Chain of human RAR-related Orphan Receptor gamma (RORg), RORC (gene 6097) (P51449 whole entry, looked up, the tested form may be a part): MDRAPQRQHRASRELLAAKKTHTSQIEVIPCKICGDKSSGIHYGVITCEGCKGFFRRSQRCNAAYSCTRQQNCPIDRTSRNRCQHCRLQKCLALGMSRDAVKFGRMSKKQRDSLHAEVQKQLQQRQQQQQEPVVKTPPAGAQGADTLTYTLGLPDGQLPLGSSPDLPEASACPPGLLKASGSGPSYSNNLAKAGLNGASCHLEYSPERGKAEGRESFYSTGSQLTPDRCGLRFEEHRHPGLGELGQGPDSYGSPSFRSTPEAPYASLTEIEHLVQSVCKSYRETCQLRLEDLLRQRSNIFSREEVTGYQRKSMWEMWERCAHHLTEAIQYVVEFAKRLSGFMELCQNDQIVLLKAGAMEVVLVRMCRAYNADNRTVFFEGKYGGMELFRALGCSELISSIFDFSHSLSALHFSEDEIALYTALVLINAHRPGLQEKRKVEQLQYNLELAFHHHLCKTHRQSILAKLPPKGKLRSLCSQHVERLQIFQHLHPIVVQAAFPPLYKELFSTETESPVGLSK

`Nc1cc(Cl)c(N)c(Cl)c1`: the result in assay [1], in assay [2], in assay [3] and in assay [4] was inactive.
For the compound `OCC(F)(F)C(F)(F)C(F)(F)C(F)F`, the compound was classed as inactive in assay [1], in assay [2], in [3], in [5], in assay [6] and in assay [7]. For the same compound, the result in [8] and in assay [9] was inactive.
For the compound `CC/C=C\CCOC(=O)c1ccccc1`, the compound was called inactive in [1], in [3] and in assay [10].
On to `O=C(O)C(F)(OC(F)(F)C(F)(OC(F)(F)C(F)(OC(F)(F)C(F)(F)C(F)(F)F)C(F)(F)F)C(F)(F)F)C(F)(F)F` (stereo unspecified), for which the call in [1], in [2], in assay [3], in assay [5], in [6] and in assay [7] was inactive. Also, the outcome in [8] was inactive.
With `Cc1ccc(S(=O)(=O)NCl)cc1`, the compound was classed as inactive in assay [1], in [2], in assay [3] and in assay [4].
Consider `CCCCCCCOC(=O)c1ccccc1C(=O)OCCCCCCC`, for which the compound was classed as inactive in [1], in assay [2], in assay [4], in assay [5], in [6] and in assay [7]. Besides, the outcome in assay [8] and in [9] was inactive.
On to `N=C(N)C(F)(F)C(F)(F)C(F)(F)C(F)(F)C(F)(F)C(F)(F)C(F)(F)F`, for which the compound was classed as inactive in assay [1], in assay [2], in assay [3], in [5], in assay [6] and in assay [7]. Moreover, the outcome in assay [8] was inactive. The AC50 (as a rule, the concentration giving half of the maximal activity seen) in assay [7] is 46.3 µM (active).
On to `CC(C)OC(=O)c1ccccc1C(=O)OC(C)C`, for which the outcome in [1] and in assay [3] was inactive.
Take `FC(F)(F)C(F)(F)C(F)(F)CI`: the call in [1], in assay [2], in assay [4], in assay [5], in [6] and in assay [7] was inactive. The result in assay [8] and in assay [9] was inactive.
On to `CC(=O)Nc1ccc(N=Nc2cc(C)ccc2O)cc1`, for which the outcome in [1], in assay [2], in assay [10], in assay [6], in assay [7] and in assay [8] was inactive. The AC50 in [4] was 47.6 µM (active); in assay [5], 0.463 µM (active); in [9] it was 14.5 µM (active).
Consider `c1ccc(-c2ccccc2-c2ccccc2)cc1`, for which the outcome in assay [1] and in assay [3] was inactive. Moreover, in assay [10], the AC50 was 12.7 µM (active).
On to `O=C(C=Cc1ccccc1)OCC=Cc1ccccc1`, for which the compound was classed as inactive in [1], in assay [3] and in assay [4].
For the compound `Nc1ccc([N+](=O)[O-])cc1O`, the compound was classed as inactive in assay [1], in assay [3], in assay [4], in assay [5], in assay [6] and in [7]. Besides, the result in [8] was inactive.
As for `CC(C)c1ccccc1N`, the result in assay [1] and in [10] was inactive.
Regarding `O=C(O)C(F)(F)C(F)(F)C(F)F`, the call in [2], in assay [3], in assay [10], in [4], in assay [5] and in [6] was inactive. Moreover, the outcome in assay [7], in [8] and in assay [9] was inactive.
With `Nc1ccc(Oc2cccc(Oc3ccc(N)cc3)c2)cc1`, the call in [2] was inactive.
On the same count and under the same terms, with `CC/C=C\CCOC(C)=O` the entry was “inactive”.
Consider `CCO[Si](CCC(F)(F)C(F)(F)C(F)(F)C(F)(F)C(F)(F)C(F)(F)F)(OCC)OCC`, for which the result in assay [2], in assay [3], in assay [4], in [5], in [6] and in [7] was inactive. The result in assay [8] was inactive.
For the compound `C(=C(c1ccccc1)c1ccccc1)c1ccccc1`, the call in assay [1], in assay [3] and in [4] was inactive.
In the case of `O=C(OCCOCCOCCOC(=O)c1ccccc1)c1ccccc1`, in assay [2], the call was inactive.
As to `C=CC(F)(F)C(F)(F)C(F)(F)C(F)(F)C(F)(F)C(F)(F)C(F)(F)C(F)(F)F`, the compound was classed as inactive in assay [1], in [3], in [5], in assay [6], in assay [7] and in assay [8].
As to `CCc1c(Br)c(Br)c(Br)c(Br)c1Br`, the compound was called inactive in [1], in [3], in [4], in assay [5], in assay [6] and in [7]. Besides, the outcome in [8] and in [9] was inactive. Further, the AC50 in assay [10] is 5.94 µM (active).
On to `O=S(=O)(O)c1ccc2ccccc2c1`, for which the outcome in assay [1], in assay [3] and in assay [4] was inactive.
Turning to `CC(Cc1ccc(O)c(O)c1)C(C)Cc1ccc(O)c(O)c1` (stereo unspecified), the result in [2] and in assay [3] was inactive.
In the case of `CCCCCC=O`, the outcome in [1], in assay [3], in assay [10] and in assay [4] was inactive.
For the compound `CCCCNc1ccccc1`, the compound was classed as inactive in assay [1], in assay [4], in [5], in assay [6], in assay [7] and in assay [8].
As to `NC(=O)C(F)(F)C(F)(F)C(F)(F)C(F)(F)F`, the compound was classed as inactive in [1], in assay [5], in assay [6], in assay [7] and in [8].
Consider `C=CC(=O)OCC(F)(F)C(F)(F)C(F)(F)C(F)(F)C(F)(F)C(F)(F)C(F)(F)F`, for which the outcome in assay [1], in assay [5], in assay [6], in assay [7] and in assay [8] was inactive.
On to `CCCCC(CC)COP(=O)(O)OCC(CC)CCCC` (stereo unspecified), for which the result in assay [1], in [5], in assay [6], in assay [7] and in assay [8] was inactive.
Take `CCC(=O)OCCc1ccccc1`: the result in assay [1], in assay [3] and in assay [4] was inactive.

Source of the values: PubChem BioAssay (EPA / NIEHS).
